Results from PubChem BioAssay (NCATS).
Records with an inconclusive call do not appear. Values without a mark were called inactive. Active and inactive are the calls of the source. Calls come from the whole dose curve; as a rule, active = well fitted inhibition curve with a large enough effect; inconclusive = small, poorly fitted or top-dose-only effect; inactive = no such curve, though single readings can be large or run the other way.

biological target: Protein phosphatase 1D (Homo sapiens) (UniProt O15297); assay: RapidFire Mass Spectrometry qHTS Assay for Modulators of WT P53-Induced Phosphatase 1 (WIP1) (AID 1347424); conditions: WIP1 dephosphorylation of phosphopeptide, RapidFire MS; series mostly up to 63 µM; activity change, negative = inhibition: at the top concentration;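 note: amount of dephosphorylated VEPPL-S-QETFS peptide product formed by WIP1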;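 for activity change, negative = inhibition: plate controls were DMSO wells for no effect and GSK830371 inhibitor control at 10 µM for full effect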
Outline: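 10 nM WIP1 + cpd, 1 h RT; + 2 uM VEPPL-pS-QETFS, 5 min RT; stop 0.5% formic acid; labelled product standard 1 uM; RapidFire MS. Buffer 50 mM Tris pH 7.5, 30 mM MgCl2, 1 mM TCEP.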
Potency is the fitted concentration of half-maximal effect.

Sequence of Protein phosphatase 1D (Homo sapiens) (O15297 whole entry, looked up): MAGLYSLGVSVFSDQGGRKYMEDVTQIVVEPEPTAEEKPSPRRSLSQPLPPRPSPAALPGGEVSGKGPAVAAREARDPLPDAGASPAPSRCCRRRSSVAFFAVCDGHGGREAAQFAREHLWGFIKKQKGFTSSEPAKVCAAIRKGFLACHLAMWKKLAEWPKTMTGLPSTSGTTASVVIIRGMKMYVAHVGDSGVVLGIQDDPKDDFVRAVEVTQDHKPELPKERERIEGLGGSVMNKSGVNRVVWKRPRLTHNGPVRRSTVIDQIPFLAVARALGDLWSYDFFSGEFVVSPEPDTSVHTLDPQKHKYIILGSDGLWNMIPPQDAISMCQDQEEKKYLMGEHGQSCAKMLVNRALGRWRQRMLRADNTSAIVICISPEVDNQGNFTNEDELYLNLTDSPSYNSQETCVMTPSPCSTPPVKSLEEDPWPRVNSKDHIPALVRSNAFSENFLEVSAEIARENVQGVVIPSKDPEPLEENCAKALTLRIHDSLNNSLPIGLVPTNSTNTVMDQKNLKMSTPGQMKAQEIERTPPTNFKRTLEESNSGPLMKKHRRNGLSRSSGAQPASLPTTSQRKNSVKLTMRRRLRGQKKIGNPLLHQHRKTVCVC

SMILES | activity change, negative = inhibition | Potency
OC1(c2ccccc2)CCNCC1 | -9.21% | –
CCCCC(O)/C=C(C)/C=C/C=C/C(=O)N1CCCC1=O (configuration not stated) | 17.7% | –
CCS(=O)(=O)c1ccc(OC)c(C(=O)OC)c1 | -0.92% | –
N#CC1(c2ccc(F)cc2)CCC(=O)CC1 | 0.732% | –
CN1CCC(Nc2ncc3ncnc(Nc4ccc(F)c(Cl)c4)c3n2)CC1 | 12% | –
Nc1cc(C(F)(F)F)ccc1S | 7.31% | –
CO/N=C(\C(=O)O)c1csc(NC(=O)CCl)n1 | -2.84% | –
CC(=O)N1CCN(c2ccc(O)cc2)CC1 | -1.63% | –
CO[C@@H]1[C@@H](OC)[C@H](C)[C@@](O)(CC(=O)O)O[C@H]1[C@H](C)[C@H]1O[C@@]2(CC[C@@](C)([C@H]3CC[C@@](C)([C@@H]4O[C@@H]([C@H]5O[C@](C)(O)[C@H](C)C[C@@H]5C)C[C@@H]4OC4C[C@H](OC)[C@@H](OC)[C@H](C)O4)O3)O2)C[C@H](O)[C@H]1C (some centres not stated) | 49% | –
CC(C)(C)C(=O)OCOC(=O)C1N2C(=O)CC2S(=O)(=O)C1(C)C (configuration not stated) | 6.68% | –
CC(=O)OCC[N+](C)(C)C | 0.592% | –
CN1CCCN(C(c2ccccc2)c2ccc(Cl)cc2)CC1 (configuration not stated) | 26.2% | –
O=C1NC(c2ccccc2)(c2ccccc2)C(=O)N1COP(=O)(O)O | -4.94% | –
CN(C)CCOC(c1ccccc1)c1ccc(Br)cc1 (configuration not stated) | 13.6% | –
O=C(O)Cn1c(=O)n(Cc2ccc(Br)cc2F)c(=O)c2ccc(Cl)cc21 | -16.6% | –
CCCC(=O)c1cc(O)c(O)cc1O | – | 35.5 µM (active)
Brc1ccccc1-c1ccccc1 | -5.4% [at 128 µM] | –
CCN1CCN(C(=O)N[C@@H](C(=O)N[C@@H]2C(=O)N3[C@@H]2SC(C)(C)[C@H]3C(=O)O)c2ccccc2)C(=O)C1=O | 0.78% | –
CCCCCCCCCCCCCCCCCCN(C)C | -1.87% | –

SMILES | activity change, negative = inhibition | Potency
O=C1Cc2cc(Cl)ccc2N1 | 15.8% | –
CCc1cc(S(=O)(=O)O)c2cc(C(C)C)cccc1-2 | -19.9% | –
NS(=O)(=O)c1cc2c(cc1Cl)CN(C1CCCCC1)C2=O | -3.23% | –
CCCCOCCOC(=O)c1cccnc1 | -6.71% | –
O=C1CC2(CCCC2)CC(=O)N1CCNCC1COc2ccccc2O1 (configuration not stated) | -2.7% | –
Cc1ccc(/C=N/n2c(-c3ccccc3)csc2=S)cc1 | 7.1% | –
CC(=O)CC/C=C(\C)CC/C=C(\C)CC/C=C(\C)CCC=C(C)C | 51.7% | –
Cc1onc(-c2c(Cl)cccc2Cl)c1C(=O)Cl | -0.633% | –
OC[C@]1(O)OC[C@@H](O)[C@H](O)[C@@H]1O | 4.28% | –
CCCC(=O)O[C@]1(C(=O)CCl)[C@@H](C)C[C@H]2[C@@H]3CCC4=CC(=O)C=C[C@]4(C)[C@@]3(F)C(=O)C[C@@]21C | 8.78% | –
NC(=O)C1(N2CCCCC2)CCN(CCCN2c3ccccc3CCc3ccc(Cl)cc32)CC1 | 34.3% | –
CC(CC1c2ccccc2CCc2ccccc21)CN(C)C (configuration not stated) | 24.1% | –
COc1ccc2c(c1)CCCC2=O | 3.64% | –
CC(=O)OCC(=O)[C@@]1(O)CCC2C3CCC4=CC(=O)CC[C@]4(C)C3[C@@H](O)C[C@@]21C (some centres not stated) | 7.82% | –
CC(C)(C)C1CCC(CC2=C(O)c3ccccc3C(=O)C2=O)CC1 (configuration not stated) | -7.43% | –
CC(=O)O[C@H]1CC[C@@]2(C)C(=CC[C@@H]3[C@@H]2CC[C@]2(C)C(C(C)=O)=CC[C@@H]32)C1 | 18.7% | –
O=C(CCCl)NCc1ccccc1 | 7.15% | –
CCCCN(CCN(CCCC)C(=O)N1CCOCC1)C(=O)N1CCOCC1 | -3.43% | –
